Data as given in article PMC5540273 (PLoS ONE, 2017).

These molecules were tested on RIPK1. Settings: concentration: 1 μM, replicates: in singlicate; n = 1.
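Also: KINOMEscan kinase panel screen.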

SMILES | %Inh [%]
Cc1ccc(Nc2ccnc(Nc3ccc(C)c(F)c3)n2)cc1O.Cl [GW582868] | 1
O=C(Nc1c(F)cccc1F)c1cc(C(=O)c2ccccc2F)c[nH]1 [GSK1326180] | 0
COc1cccc(CC(=O)N2CCc3cc(-c4cn(C)c5ncnc(N)c45)ccc32)c1 [GSK2608899] | 100
Cl.N#CCc1ccc(Nc2nccc(Nc3ccc(Oc4ccccc4)cc3)n2)cc1 [GW639905] | 0
Nc1ncc(-c2ccc3nccc(-c4ccncc4)c3c2)cc1S(=O)(=O)N1CCCCC1 [GSK1693850] | 31
COc1cc(Nc2nccc(N3CCC(NS(=O)(=O)c4ccc(NC(C)=O)cc4)CC3)n2)cc(OC)c1OC [GSK1379825] | 81
COc1cccc2c(-c3ccncc3)c(-c3ccc(F)cc3)nn12 [GW468513] | 0
CCn1cnc2c(NCc3ccccc3)ncnc21 [SKF-96418] | 0
COc1cccc(-c2nc(-c3ccccc3)[nH]c2-c2ccncc2)c1 [SB-610250] | 0
COc1cc(Nc2ccnc3cc(-c4ccncc4)ccc23)cc(OC)c1OC.Cl [GW494610] | 0
O=C(O)C(F)(F)F.O=c1[nH]ccc2nc(N[C@@H]3CCNC3)nc(Nc3ccc4c(c3)S(=O)(=O)CC4)c12 [GSK2181306] | 0
CN(C)c1ncnc2nc[nH]c12 [SKF-31736] | 0
O=C(Nc1n[nH]c2nc(-c3ccccc3O)ccc12)C1CC1 [SB-711880] | 70
CCNc1nccc(-c2c(-c3ccc(F)cc3)ncn2C2CCN(C)CC2)n1 | 8
O=C(O)C(F)(F)F.O=c1[nH]ccc2nc(N[C@@H]3CCNC3)nc(Nc3cc(Cl)cc(Cl)c3)c12 [GSK2188764] | 16
COC(=O)Nc1nc2cc(Oc3ccc(NC(=O)Nc4cccc(SC)c4)cc3)ccc2[nH]1.Cl [GW697999] | 4
Cc1cccc(Nc2nc(N[C@H]3CCCC[C@H]3N)ncc2C(N)=O)c1.Cl [GSK986310] | 7
COc1cc(Nc2nccc(N3CCC(NC(=O)Nc4ccc5c(c4)OCO5)C3)n2)cc(OC)c1OC (centres unmarked) [GSK1379766] | 0
CC(C)(C)c1ccc(C(=O)Nc2cn3cc(-n4ccnc4)ccc3n2)cc1 | 2

SMILES | %Inh [%]
CC(C)NCC(Cc1ccccc1)NC(=O)c1cc(Br)c(-c2ccnc3[nH]ccc23)s1.Cl.Cl (centres unmarked) [GSK1383281] | 0
CSc1ccc(NC2=C(c3ccc(Cl)cc3)C(=O)NC2=O)cc1 [SB-317658] | 0
O=C(Nc1n[nH]c2cc(-c3cccs3)ccc12)C1CC1 [SB-731284] | 59
O=C(Nc1n[nH]c2nc(-c3cccc(O)c3)ccc12)C1CC1 [SB-711805] | 14
Cc1cc(-c2ccnc(Nc3cccc(C#N)c3)n2)cc(C)c1O [GSK1440913] | 53
Cc1ccc(-c2ccc3occ(-c4ccc(S(C)=O)cc4)c3c2)nn1 (centres unmarked) | 0
CN(C)CCNS(=O)(=O)c1ccc(-c2ccnc3[nH]ccc23)cc1 [GSK977620] | 0
COC(=O)Nc1nc2ccc(Oc3ccc(CC(=O)Nc4cc(C(F)(F)F)ccc4F)cc3)cc2[nH]1 [GW680903] | 84
Cl.Cl.NCC(NC(=O)c1cc(-c2cccnc2)c(-c2ccnc3[nH]ccc23)s1)c1ccccc1 (centres unmarked) [GSK1323434] | 10
CCn1c(-c2nonc2N)nc2c(-c3ccccc3)ncc(OCCCN)c21.O=C(O)C(F)(F)F.O=C(O)C(F)(F)F [GSK260205] | 0
Cc1ccc(NC(=O)c2cccc(N3CCCCC3)c2)cc1-c1ccc(C(=O)NCC2CC2)cc1 [GSK1917008] | 13
CN(c1ccc(NC(=O)N2CCN(CCCN3CCOCC3)CC2)cc1)c1ccnc(Nc2ccc(CS(C)(=O)=O)cc2)n1.Cl [GW830899] | 4
c1ccc(Oc2ccc(Nc3ccnc4cc(-c5ccc(CN6CCCCC6)o5)ccc34)cc2)nc1 [GW567143] | 0
Cc1ccc(NC(=O)c2ccc(Cl)c(Cl)c2)cc1-c1ccc(C(=O)Nc2ccncc2)cc1 [GSK1398460] | 23
Cc1ccccc1CC(=O)N1CCc2cc(-c3cn(C)c4ncnc(N)c34)ccc21 [GSK2603346] | 100
CNc1nccc(-c2ccc3c(N)n[nH]c3c2)n1 [GSK2206003] | 8
Nc1ncc(-c2cn[nH]c2)c2scc(-c3ccc4c(c3)CCN4C(=O)Cc3ccccc3)c12 [GSK2593067] | 100
COC(=O)Nc1nc2ccc(Oc3ccc(NC(=O)Nc4cc(C(F)(F)F)ccc4F)cc3)cc2[nH]1.Cl [GW654607] | 74

These molecules were tested on RIPK2. Settings: concentration: 1 μM, replicates: in singlicate; n = 1.

SMILES | %Inh [%]
Cc1ccc(Nc2ccnc(Nc3ccc(C)c(F)c3)n2)cc1O.Cl [GW582868] | 55
O=C(Nc1c(F)cccc1F)c1cc(C(=O)c2ccccc2F)c[nH]1 [GSK1326180] | 0
COc1cccc(CC(=O)N2CCc3cc(-c4cn(C)c5ncnc(N)c45)ccc32)c1 [GSK2608899] | 35
Cl.N#CCc1ccc(Nc2nccc(Nc3ccc(Oc4ccccc4)cc3)n2)cc1 [GW639905] | 96.1
Nc1ncc(-c2ccc3nccc(-c4ccncc4)c3c2)cc1S(=O)(=O)N1CCCCC1 [GSK1693850] | 22
COc1cc(Nc2nccc(N3CCC(NS(=O)(=O)c4ccc(NC(C)=O)cc4)CC3)n2)cc(OC)c1OC [GSK1379825] | 80
COc1cccc2c(-c3ccncc3)c(-c3ccc(F)cc3)nn12 [GW468513] | 56
CCn1cnc2c(NCc3ccccc3)ncnc21 [SKF-96418] | 0
COc1cccc(-c2nc(-c3ccccc3)[nH]c2-c2ccncc2)c1 [SB-610250] | 75
COc1cc(Nc2ccnc3cc(-c4ccncc4)ccc23)cc(OC)c1OC.Cl [GW494610] | 83
O=C(O)C(F)(F)F.O=c1[nH]ccc2nc(N[C@@H]3CCNC3)nc(Nc3ccc4c(c3)S(=O)(=O)CC4)c12 [GSK2181306] | 9
CN(C)c1ncnc2nc[nH]c12 [SKF-31736] | 0
O=C(Nc1n[nH]c2nc(-c3ccccc3O)ccc12)C1CC1 [SB-711880] | 0
CCNc1nccc(-c2c(-c3ccc(F)cc3)ncn2C2CCN(C)CC2)n1 | 36
O=C(O)C(F)(F)F.O=c1[nH]ccc2nc(N[C@@H]3CCNC3)nc(Nc3cc(Cl)cc(Cl)c3)c12 [GSK2188764] | 30
COC(=O)Nc1nc2cc(Oc3ccc(NC(=O)Nc4cccc(SC)c4)cc3)ccc2[nH]1.Cl [GW697999] | 29
Cc1cccc(Nc2nc(N[C@H]3CCCC[C@H]3N)ncc2C(N)=O)c1.Cl [GSK986310] | 2
COc1cc(Nc2nccc(N3CCC(NC(=O)Nc4ccc5c(c4)OCO5)C3)n2)cc(OC)c1OC (centres unmarked) [GSK1379766] | 19
CC(C)(C)c1ccc(C(=O)Nc2cn3cc(-n4ccnc4)ccc3n2)cc1 | 24

SMILES | %Inh [%]
CC(C)NCC(Cc1ccccc1)NC(=O)c1cc(Br)c(-c2ccnc3[nH]ccc23)s1.Cl.Cl (centres unmarked) [GSK1383281] | 0
CSc1ccc(NC2=C(c3ccc(Cl)cc3)C(=O)NC2=O)cc1 [SB-317658] | 0
O=C(Nc1n[nH]c2cc(-c3cccs3)ccc12)C1CC1 [SB-731284] | 4
O=C(Nc1n[nH]c2nc(-c3cccc(O)c3)ccc12)C1CC1 [SB-711805] | 5
Cc1cc(-c2ccnc(Nc3cccc(C#N)c3)n2)cc(C)c1O [GSK1440913] | 28
Cc1ccc(-c2ccc3occ(-c4ccc(S(C)=O)cc4)c3c2)nn1 (centres unmarked) | 0
CN(C)CCNS(=O)(=O)c1ccc(-c2ccnc3[nH]ccc23)cc1 [GSK977620] | 0
COC(=O)Nc1nc2ccc(Oc3ccc(CC(=O)Nc4cc(C(F)(F)F)ccc4F)cc3)cc2[nH]1 [GW680903] | 48
Cl.Cl.NCC(NC(=O)c1cc(-c2cccnc2)c(-c2ccnc3[nH]ccc23)s1)c1ccccc1 (centres unmarked) [GSK1323434] | 26
CCn1c(-c2nonc2N)nc2c(-c3ccccc3)ncc(OCCCN)c21.O=C(O)C(F)(F)F.O=C(O)C(F)(F)F [GSK260205] | 30
Cc1ccc(NC(=O)c2cccc(N3CCCCC3)c2)cc1-c1ccc(C(=O)NCC2CC2)cc1 [GSK1917008] | 6
CN(c1ccc(NC(=O)N2CCN(CCCN3CCOCC3)CC2)cc1)c1ccnc(Nc2ccc(CS(C)(=O)=O)cc2)n1.Cl [GW830899] | 17
c1ccc(Oc2ccc(Nc3ccnc4cc(-c5ccc(CN6CCCCC6)o5)ccc34)cc2)nc1 [GW567143] | 96.3
Cc1ccc(NC(=O)c2ccc(Cl)c(Cl)c2)cc1-c1ccc(C(=O)Nc2ccncc2)cc1 [GSK1398460] | 11
Cc1ccccc1CC(=O)N1CCc2cc(-c3cn(C)c4ncnc(N)c34)ccc21 [GSK2603346] | 63
CNc1nccc(-c2ccc3c(N)n[nH]c3c2)n1 [GSK2206003] | 0
Nc1ncc(-c2cn[nH]c2)c2scc(-c3ccc4c(c3)CCN4C(=O)Cc3ccccc3)c12 [GSK2593067] | 94.6
COC(=O)Nc1nc2ccc(Oc3ccc(NC(=O)Nc4cc(C(F)(F)F)ccc4F)cc3)cc2[nH]1.Cl [GW654607] | 81
